Laboratory results reported in PubChem BioAssay (NCATS).
Records with an inconclusive call do not appear. A call without a number means that no potency is given here. The source made the active and inactive calls. Calls follow the shape of the dose curve; as a rule, active = well fitted cell-killing curve with a large enough effect; inconclusive = small, poorly fitted or top-dose-only effect, or effect the other way; inactive = flat fitted curve, though single readings scatter.

Tested on: HeLa
Assay: Primary qHTS to identify gynecologic anti-cancer compounds using libraries of approved drugs and bioactive compounds (AID 1345084); also: nearly all actives have a fitted effect of over 55% in size
Details: Gynecologic cancer cell panel viability, ATPlite luminescence, 48 h; series mostly up to 57.5 µM
Outline: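 Measured: luminescence after ATPlite addition (15 min, RT). Exposure: 48 h, 37 C, 5% CO2.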
Potency is read from the fitted curve at half-maximal effect.

SMILES | Potency | activity change, negative = cytotoxicity
O=[N+]([O-])c1cn2c(n1)OCC(OCc1ccc(OC(F)(F)F)cc1)C2 (centres undefined) | inactive | 
C=C1CCC2C(C)(C)CCC[C@]2(C)[C@H]1C/C=C(\CO)C(=O)C(=O)O (some centres undefined) | inactive | 
C=CC[C@]12C[C@@H](OC)C(=O)C(OC)=C1O[C@@H](c1cc(OC)c3c(c1)OCO3)[C@@H]2C | inactive | 
COCC1OC(OC(C)(C)C2CCC3(C)C=C(C4CCC5C4(C)CC(O)C4OC(C(C)(C)OC6OC(CO)C(O)C(O)C6NC(C)=O)CCC45C)CCC3O2)C(NC(C)=O)C(O)C1O (centres undefined) |  | 1.62% [at 11.6 µM] (inactive)
CCCCc1nc2cc(/C=C/C(=O)NO)ccc2n1CCN(CC)CC | 2510 nM (active) | 
CN1CCc2nc(C(=O)N[C@@H]3C[C@@H](C(=O)N(C)C)CC[C@@H]3NC(=O)C(=O)Nc3ccc(Cl)cn3)sc2C1 | inactive | 
C[C@@]1(O)[C@H](O)[C@@H](CO)O[C@H]1n1ccc(N)nc1=O | inactive | 
COc1ccc(-c2nc(-c3ccc(-c4cccc(Cl)c4)o3)[nH]c2-c2ccc(OC)cc2)cc1 | inactive | 
CCOCCn1nc(CC)c2nc(N3CCC(C(=O)O)CC3)nc(Nc3cc(C)ccn3)c21 | inactive | 
C=CCC1=C[C@]2(OC)[C@H](C)[C@@H](c3ccc(O)c(OC)c3)O[C@]2(OC)CC1=O | inactive | 
Cc1ccc(Cc2c(C)nc3nc(SCC(=O)NCCN4CCNCC4)nn3c2C)cc1 | inactive | 
CC1CC[C@]2(C(=O)O)CC[C@]3(C(=O)O)C(=CCC4[C@@]5(C)CC[C@H](OC6OC(C)C(O)C(OC7OC(CO)C(O)C(O)C7O)C6O)C(C)(C)C5CC[C@]43C)C2C1C (some centres undefined) | inactive | 
C=C1CC[C@@H]2[C@@](C)(CO[C@@H]3O[C@H](CO)C(O)[C@H](O)C3O)[C@H](O)CC[C@@]2(C)[C@@H]1CC/C(C)=C/CO (some centres undefined) |  | -3.99% [at 11.6 µM] (inactive)
O=C(Nc1ccc(-c2ccncc2)cc1)N[C@H](CO)c1ccccc1 | inactive | 
